Measured values taken from PubChem BioAssay (NCI).
About 83,000 compounds went through this panel and 20% of them were active in at least one assay; those are over-represented in the sample as a whole.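 Percent growth is the endpoint: 0 to 100 indicates growth inhibition (40 means 60% inhibition), 0 means no net growth, and negative values indicate cell death.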 Values without a mark were called inactive. The source made the active and inactive calls. The calls were made as follows: active = growth percent below 10; inactive = the rest.

system: U251 CNS; assay: NCI-60 one-dose screen, 48 h (100 = growth as untreated, 0 = no growth, -100 = all killed); details: 10 µM

| SMILES | growth |
| --- | --- |
| Cc1ccc(/C=C/C(=O)c2ccc(NC(=O)CSc3nnc(-c4c[nH]c5ccccc45)n3-c3ccccc3)cc2)cc1 | 78.5% |
| O=C(Nc1nc2ccc([N+](=O)[O-])cc2s1)Nc1cc(Cl)ccc1I | -23.5% (active) |
| Cc1ccc(C(=O)CSc2nnc(-c3c[nH]c4ccccc34)n2-c2ccccc2)cc1 | 9.78% (active) |
| COc1ccc2[nH]c(O)c(N=NC(=O)c3cc(-c4ccc(C)cc4)nc4ccccc34)c2c1 | 88.5% |
| Cn1cc(/C=N/Nc2cccc(Cl)n2)c2ccccc21 | 56.2% |
| N#Cc1ccc(-c2nn(-c3ccc(C(=O)O)cc3)cc2CNc2ccc(Cl)cc2)cc1 | 76.8% |
| O=c1[nH]c2ccccc2cc1CSc1ccc(Nc2nccc(-c3ccc4ccccc4c3)n2)cc1 | 20% |
| OCCCNc1oc(-c2ccccc2)nc1[P+](c1ccccc1)(c1ccccc1)c1ccccc1 | 13.7% |
| COc1ccc(C(=O)/C=C/c2cc(C(F)(F)F)cc(C(F)(F)F)c2)cc1S(N)(=O)=O | -68.1% (active) |
| CS(=O)(=O)Nc1ccc(-c2ccc3c(c2)ncn3-c2ccc(NC(=O)Nc3ccc(Cl)c(C(F)(F)F)c3)cc2)cc1 | -87.4% (active) |
| O=c1nc(-c2ccccc2)cc(-c2cc3ccccc3nc2Cl)[nH]1 | -72.7% (active) |
| COc1cccc(/C=C2\N=C(C)N(CCc3ccc(S(N)(=O)=O)cc3)C2=O)c1 | 99.9% |
| O=S(=O)(Nc1ncccn1)c1ccc(-n2c(-c3ccccc3)nc(-c3ccccc3)c2-c2ccccc2)cc1 | 81.5% |
| Cc1ccc(-c2nc(Nc3ccc(S(N)(=O)=O)cc3)c3ccccc3n2)cc1 | 49.7% |
| COc1ccc(C(C)=C(c2ccc(OCCCN(C)C)cc2)c2ccc(OCCCN(C)C)cc2)cc1 | -97.5% (active) |
| COC[C@@H](CC(C)C)N=C1NC(=O)/C(=C/c2ccc3ncsc3c2)N1 | 15.8% |
| Cc1ccc(-c2nc3ccc(C(=O)N=Nc4c(O)[nH]c5ccc(Cl)cc45)cc3[nH]2)cc1 | -100% (active) |

| SMILES | growth |
| --- | --- |
| COc1cccc(/C=N/NC(=O)c2ccc3nc(-c4ccc(Cl)cc4)[nH]c3c2)c1O | -90.8% (active) |
| N#Cc1ccc(-c2nn(-c3ccc(C(=O)O)cc3)cc2CNc2ccc(Oc3ccccc3)cc2)cc1 | 33.9% |
| CC(=O)c1ccc(Nc2nc(SCCC(C)C)nc(-c3ccc(F)cc3)c2C#N)cc1 | 2.09% (active) |
| Cc1cc(C)nc(NS(=O)(=O)c2ccc(N/C(N)=N/c3nccc(-c4ccccc4)n3)cc2)n1 | 77.6% |
| COc1cccc(-c2ccnc(/N=C(\N)Nc3ccc(S(=O)(=O)Nc4nc(C)cc(C)n4)cc3)n2)c1 | 101% |
| CC(=O)C1=C(C)NC(SCC(=O)Nc2ccc(S(=O)(=O)Nc3cc(C)on3)cc2)=NC1c1ccccc1 (stereo not drawn) | 103% |
| COc1cccc2nc(Nc3ccc(F)c(NC(=O)c4ccc(CN5CCN(C)CC5)c(C(F)(F)F)c4)c3)ccc12 | -42.7% (active) |
| CNCc1cccc2c1OCCCCCC[C@@](C)(O)CC1(CC1)S(=O)(=O)c1ccc(cc1)-c1cnc(N)c(n1)C(=O)N2 | -83.8% (active) |
| CN(C)c1ccc(/C=C/c2nc3ccccc3c(=O)n2CC(=O)Nc2ccccc2)cc1 | 16.5% |
| O=C1CCC(N2Cc3c(C#CCCCNC(=O)c4ccc(NC(=O)[C@@H]5NC6(CCCCC6)[C@@]6(C(=O)Nc7cc(Cl)ccc76)[C@H]5c5cccc(Cl)c5F)cc4)cccc3C2=O)C(=O)N1 (stereo partly drawn) | 55.4% |
| O=C(N/N=C/c1ccc(-c2cccc([N+](=O)[O-])c2)o1)c1[nH]c2ccc(Br)cc2c1-c1ccccc1 | 9.05% (active) |
| O=C(c1ccc(Cl)cc1)C1[C@H](c2ccccc2Br)[C@@H](c2ccccc2)NC12C(=O)Nc1ccc(Br)cc12 (stereo partly drawn) | -29.1% (active) |
| O=C(c1ccc(Cl)cc1)C1[C@H](c2ccccc2Br)[C@@H](c2ccccc2)NC12C(=O)Nc1ccccc12 (stereo partly drawn) | 21.5% |
| O=C(Nc1cc(Cl)cc(Cl)c1)Nc1cc(Cl)cc(Cl)c1 | -23.2% (active) |
| CC(C)C1=C[C@@]23CC[C@@H]4[C@](C)(CCC[C@]4(C)C(=O)NCc4ccccc4)[C@H]2C[C@@H]1[C@H]1C(=O)CCC(=O)[C@H]13 | 67% |
| COc1ccc(Nc2nc(N)n(Cc3cccc(Br)c3)n2)cc1 | 24.7% |
